A selection: hits, their analogues and other compounds. The true share with any hit is near 28%.
CYP2C9 act: human CYP2C9 activators, primary screen, biochemical, luminescence. AID 1024, 2008. 96,000 compounds, 1.4% hits. activation factor at 5 µM. Cytochrome P450 2C9 (Homo sapiens), P11712. recombinant CYP2C9, luciferin-H conversion; hits give high values; factor 1 = untreated enzyme, 0 = blocked;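 active = activation factor of 2 or more for CYP2C9 at a 5 µM dose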
Target sequence (P11712 whole entry, looked up): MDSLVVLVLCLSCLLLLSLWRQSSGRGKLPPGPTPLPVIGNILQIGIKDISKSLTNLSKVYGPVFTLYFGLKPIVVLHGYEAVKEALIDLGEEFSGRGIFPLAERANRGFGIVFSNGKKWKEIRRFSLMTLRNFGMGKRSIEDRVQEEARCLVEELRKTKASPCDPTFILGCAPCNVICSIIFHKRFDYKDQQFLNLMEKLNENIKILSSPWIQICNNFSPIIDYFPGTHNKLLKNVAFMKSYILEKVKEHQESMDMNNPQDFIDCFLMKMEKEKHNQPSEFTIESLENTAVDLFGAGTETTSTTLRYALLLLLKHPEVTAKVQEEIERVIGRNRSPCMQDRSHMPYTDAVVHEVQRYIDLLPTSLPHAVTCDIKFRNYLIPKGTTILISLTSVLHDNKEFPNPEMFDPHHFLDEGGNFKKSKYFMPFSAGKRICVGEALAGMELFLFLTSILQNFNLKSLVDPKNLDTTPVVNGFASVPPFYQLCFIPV
CYP2C9 inhib: blockers of cytochrome P450 2C9 activity – biochemical, luminescence, ADME assay, primary screen | AID 777, 2007 | inhibition, % at 5 µM | P11712 | 96,000 compounds, 20% hits | CYP2C9 Supersomes, luciferin-H conversion;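 active = blocking of liver enzyme CYP2C9 beyond about 50% at 5 µM, limit read from the data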
CYP2C19 inh: blockers of cytochrome P450 2C19 activity – biochemical, luminescence, ADME assay, primary screen. P33261. CYP2C19 Supersomes, luciferin-H EGE luminescence, 30 min. inhibition, % at 5 µM. 96,000 compounds, 21% hits;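 active = CYP2C19 inhibition above a set limit at 5 µM in the primary screen, cut at about 50% in these data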
Mac1 fbg inh: inhibitors of CD11b/CD18 adhesion to fibrinogen, primary screen, K562 cells, luminescence; Integrin beta-2 (Homo sapiens) + Integrin alpha-M (Homo sapiens), P05107+P11215; ATPlite luminescence; Mn2+ added to activate the integrin; inhibition, % at 10 µM; 93,000 compounds, 0.54% hits;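 active = primary inhibition of 50% or more at 10 µM, then 40% or more on retest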
CYP2C19 act: human CYP2C19 activators, primary screen, biochemical, luminescence | recombinant CYP2C19, luciferin-H EGE luminescence; hits give high values; 0 = fully inhibited enzyme, 1 = untreated enzyme | Cytochrome P450 2C19 (Homo sapiens), P33261 | activation factor at 5 µM | 96,000 tested, under 10 active;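 active = activation factor of at least 2 at 5 µM in the primary screen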
Mac1 fbg enh: enhancers of CD11b/CD18 adhesion to fibrinogen, primary screen, K562 cells, luminescence; Integrin beta-2 (Homo sapiens) + Integrin alpha-M (Homo sapiens), P05107+P11215; ATPlite luminescence; activation, % at 10 µM; 93,000 compounds, 0.07% hits;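 active = 10 µM primary screen giving 50% or more activity, confirmed by 40% or more on retest at that dose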
Each line names hits and unclear results; the compound was inactive in the other large screens.

N#C/C(=C(/O)COC(=O)c1ccc2c(c1)OCCO2)c1nc2ccccc2[nH]1	CYP2C9 inhib 76, CYP2C19 inh 60
COc1ccc(C2CC(c3ccccc3)Nc3nc(N)nn32)cc1 (centres undefined)	none
CNc1nc(C)c(C(=O)OCc2ccccc2)s1	CYP2C9 inhib 54, CYP2C19 inh 85
O=C(c1cccs1)N1CCN(C/C=C/c2ccccc2)CC1	CYP2C9 inhib 52, CYP2C19 inh 60
c1ccc(OCc2nn3c(Cn4nnc5ccccc54)nnc3s2)cc1	none
[O-][n+]1c2c(c3c4non(O)c4ccc31)CCCC2	Mac1 fbg inh 96
CC(C)CNc1c(N)c(=O)oc2ccccc12	none
O=C(COc1ccc([N+](=O)[O-])cc1)Nc1ccc(C(=O)NCc2cccnc2)cc1	none (no result: Mac1 fbg inh, Mac1 fbg enh)
CC(=O)Nc1cccc(NS(=O)(=O)c2cccc3nsnc23)c1	CYP2C19 inh 57
CCOc1ccc(C2=NNC(c3cccs3)=Nc3ccc(OCC)cc32)cc1	CYP2C9 inhib 53
O=C1c2ccccc2C(=O)N1CCc1nc2ccccc2c(=O)n1Cc1ccco1	CYP2C9 inhib 80, CYP2C19 inh 93
COc1ccccc1C(=O)n1nc(-c2ccco2)nc1N	CYP2C19 inh 57
CC(Oc1ccccc1Cl)C(=O)/C=C/N(C)C (centres undefined)	none
CCCCn1nnc(NC(=S)NC(=O)c2ccc(-c3cccc(Cl)c3Cl)o2)n1	none (no result: CYP2C9 act, CYP2C9 inhib, CYP2C19 inh, CYP2C19 act)
COc1ccc(C2C(C(=O)c3sc(C)nc3C)=C(O)C(=O)N2CCCn2ccnc2)cc1OC (centres undefined)	none
O=C(NCC1CCCO1)c1ccc2c(c1)C(=O)N(C1CCCCC1)C2=O (centres undefined)	CYP2C9 inhib 60.6
Cc1nnc(NC(=O)CCCN2C(=O)c3ccccc3C2=O)s1	none
C=CCOC(=O)Nc1c(C(=O)OC)[nH]c2ccc(Cl)cc12	none
COC(=O)C1CCN(C(=O)Cc2ccc(C)cc2)CC1	none
CC(=O)c1ccc(NS(=O)(=O)Cc2ccc(Cl)cc2)cc1	CYP2C9 inhib 77, CYP2C19 inh 74
Fc1cccc(-c2cc3nc4c(c(N5CCOCC5)n3n2)CCCC4)c1	CYP2C9 inhib 94, CYP2C19 inh 63
Cc1[nH]c2ccccc2c1C(O)CN1CCN(c2cccc(C(F)(F)F)c2)CC1 (centres undefined)	none
CC[n+]1c(/C=C2\C=C(C)CC(C)(C)C2)sc2ccccc21	Mac1 fbg inh 73
Cc1cccc(/C(N)=N/OC(=O)c2cccs2)c1	none (no result: Mac1 fbg inh, Mac1 fbg enh)
COc1ccc(C/C(N)=N/n2cnnc2)cc1Cl	none
O=C(Nc1ccc(N2CCCCC2)c(Cl)c1)c1ccc2c(c1)OCCO2	CYP2C9 inhib 68
CCOc1ccccc1OCCCC(=O)N1CCN(S(=O)(=O)c2ccc(C)cc2)CC1	CYP2C19 inh 86
O=C(CCCCCn1c(=O)[nH]c2ccccc2c1=O)N1CCN(Cc2ccc3c(c2)OCO3)CC1	CYP2C9 inhib 80, CYP2C19 inh 65
COc1ccc(N(CC(=O)NCCSc2ccccn2)S(C)(=O)=O)cc1Cl	CYP2C9 inhib 60, CYP2C19 inh 55
COc1ccc(OCCSc2nnc(-c3ccoc3C)n2C)cc1	CYP2C9 inhib 72, CYP2C19 inh 74
O=C(NCc1ccc(F)cc1)C(c1ccncc1)N(C(=O)c1csnn1)C1CC1 (centres undefined)	CYP2C19 inh 53.5 (no result: Mac1 fbg inh, Mac1 fbg enh)
Cc1ccc(-c2csc3nc(C)n(-n4c(C)ccc4C)c(=O)c23)o1	CYP2C19 inh 79
O=C(CNC(=O)c1ccco1)Nc1ccc(S(=O)(=O)N2CCCC2)cc1	none
COc1ccc(CNc2nc(-c3cccnc3)nn2C(=O)c2ccco2)cc1	CYP2C9 inhib 53
O=C(CN1CCN(S(=O)(=O)c2ccc(Br)cc2)CC1)Nc1ccc2c(c1)OCCO2	CYP2C19 inh 78
C=CCn1c(-c2cccn(Cc3ccc(Cl)cc3Cl)c2=O)n[nH]c1=S	CYP2C19 inh 80.2 (no result: Mac1 fbg inh, Mac1 fbg enh)
COc1cccc(C2CC(c3cccc(OC)c3)n3nc(N)nc3N2)c1 (centres undefined)	none
COc1ccc(C2CC(=O)N3CN(c4ccc(C)c(Cl)c4)CSC3=C2C#N)cc1OC (centres undefined)	CYP2C9 inhib 95.8
Cc1ccc(NC(=O)CSc2nc(NS(=O)(=O)c3ccc(C)cc3)cc(=O)[nH]2)cc1	CYP2C9 inhib 65
COc1ccccc1NC(=O)Cn1nc(-c2ccc(Cl)cc2)c2ccccc2c1=O	CYP2C9 inhib 70
COc1ccc(NC(=O)CCc2nc(-c3ccccc3F)no2)cc1	CYP2C9 inhib 69, CYP2C19 inh 78
CS(=O)(=O)N1CCc2cc(S(=O)(=O)Nc3ccc4oc5c(c4c3)CCCC5)ccc21	CYP2C9 inhib 92.9, CYP2C19 inh 96.2
CCOC(=O)N1CCC2(CC1)C(C#N)=C(N)Oc1c2c(C)nn1-c1cccc(Cl)c1	CYP2C9 inhib 72, Mac1 fbg inh 88
Cc1[nH]nc(N=CC2=C(O)CC(C)(C)CC2=O)c1-c1ccc(Cl)cc1	none (no result: Mac1 fbg inh, Mac1 fbg enh)
O=C(CCNS(=O)(=O)c1cccc2nonc12)N1CCN(c2cccc(Cl)c2)CC1	CYP2C19 inh 68
CCOCCCNCc1cccc(OC)c1	none
Cc1ccc(C(=O)Nc2nc3ccccc3s2)s1	CYP2C9 inhib 61
Cn1c(CNc2ccccc2)nc2ccccc21	CYP2C19 inh 52
COc1ccccc1NC(=O)Cn1c(=O)sc2ccccc21	none
Cc1nc2nc(C)c(CCC(=O)NCc3ccc4c(c3)OCO4)c(C)n2n1	none
CCOc1ccc(C(=O)N[C@H](C(=O)O)C(C)C)cc1	none
CCCCOC(=O)CSc1nc(N)c(C#N)c(-c2ccc(OCC)cc2)c1C#N	none
CON(c1nc(N(C)C)nc(N(C)C)n1)S(=O)(=O)c1ccccc1Cl	none (no result: Mac1 fbg inh, Mac1 fbg enh)
Cc1cc(C)n(C(=O)CN2C(=O)COc3ccccc32)n1	CYP2C9 inhib 56.9, CYP2C19 inh 80.0
Oc1ccc(Nc2nc(-c3ccc(O)cc3)cs2)cc1	none
O=C(CN1C(=O)C2(OCCO2)c2ccccc21)c1ccc(Br)cc1	none
Cc1c(NC(=O)c2ncn[nH]2)cccc1-c1nc2ccccc2s1	none (no result: CYP2C9 act, CYP2C9 inhib, CYP2C19 inh, CYP2C19 act)
Cc1[nH]nc2c1C(c1ccccc1F)NC2=O (centres undefined)	none
Cc1ccc(OCc2nnc(SCC(=O)c3ccccc3)n2Cc2ccco2)cc1	CYP2C9 inhib 95, CYP2C19 inh 97
O=C(NCCN1C(=O)C2C3C=CC(C3)C2C1=O)Nc1ccccc1O (centres undefined)	CYP2C19 inh 77
CCCCC(=O)Nc1ncc(Br)s1	CYP2C19 inh 76
NC(=O)C1CCN(C(=O)c2cc(S(=O)(=O)N3CCOCC3)c(Cl)cc2Cl)CC1	none
Cc1nnc(SCC(=O)c2cc(C)n(-c3ccc4c(c3)OCO4)c2C)s1	CYP2C9 inhib 83, CYP2C19 inh 97
